From PubChem
Hits are enriched below; roughly 2.8% of the tested compounds scored in any of these assays.
WRN inhibitor – WRN helicase (human) inhibition | Q14191 | WRN helicase unwinding, fluorescent forked duplex, kinetic | Potency, µM (top dose mostly 114 µM), most hits filed as inhibitors | 360,000 compounds, 0.46% hits; further: nearly all actives have a fitted effect of over 55% in size
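Screening of the MLSMR collection measured strand separation of a quenched forked DNA duplex (100 nM) by 20 nM WRN with 2 mM ATP, all final. Compounds were preincubated with enzyme 15 min at room temperature.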
PI5P4K alpha inh – PI5P4K alpha (human) kinase inhibition; PI5P4Kalpha enzyme, ADP-Glo luminescence, 60 min; active compounds read low; P48426; 330,000 compounds, 1.2% hits; max response, %; active means max response of -50% or lower; inconclusive means between -30% and -50%; inactive means -30% or higher; further: value at the top dose of about 77 µM
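qHTS, 1536-well: enzyme/substrate mix, compound by pin tool, 5 microM ATP final; RT 60 min; ADP-Glo reagents 1 (45 min) then 2 (30 min); luminescence.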
POLK inh – blocks human DNA polymerase kappa activity. purified Pol kappa, fluorescent DNA synthesis assay, 10 min. Potency, µM (highest dose often 107 µM), actives largely listed as inhibitors. 400,000 compounds, 0.53% hits. Q9UBT6
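Readout: fluorescence, taken kinetically at 0 and 10 min. Conditions: 10 nM Pol kappa, 15 min RT compound preincubation, 50 nM substrate final. Controls: enzyme-free buffer wells.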
POLH inh – blocks human DNA polymerase eta activity | Q9Y253 | Potency, µM (doses to about 114 µM), actives largely listed as inhibitors | 390,000 compounds, 1.2% hits | AID 588591 | recombinant Pol eta, fluorescent DNA replication assay
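Pol eta at 10 nM preincubated with compounds 15 min at room temperature; reaction started with fluorescent substrate (50 nM final) and read kinetically at 0 and 10 min.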
Pol iota inh – inhibitors of human DNA polymerase iota. Q9UNA4. Pol iota fluorescent replication assay, 10 min. Potency, µM (top dose mostly 115 µM), hits mostly inhibitors. 390,000 compounds, 1% hits. AID 588590
Target sequence (Q9UNA4 whole entry, looked up): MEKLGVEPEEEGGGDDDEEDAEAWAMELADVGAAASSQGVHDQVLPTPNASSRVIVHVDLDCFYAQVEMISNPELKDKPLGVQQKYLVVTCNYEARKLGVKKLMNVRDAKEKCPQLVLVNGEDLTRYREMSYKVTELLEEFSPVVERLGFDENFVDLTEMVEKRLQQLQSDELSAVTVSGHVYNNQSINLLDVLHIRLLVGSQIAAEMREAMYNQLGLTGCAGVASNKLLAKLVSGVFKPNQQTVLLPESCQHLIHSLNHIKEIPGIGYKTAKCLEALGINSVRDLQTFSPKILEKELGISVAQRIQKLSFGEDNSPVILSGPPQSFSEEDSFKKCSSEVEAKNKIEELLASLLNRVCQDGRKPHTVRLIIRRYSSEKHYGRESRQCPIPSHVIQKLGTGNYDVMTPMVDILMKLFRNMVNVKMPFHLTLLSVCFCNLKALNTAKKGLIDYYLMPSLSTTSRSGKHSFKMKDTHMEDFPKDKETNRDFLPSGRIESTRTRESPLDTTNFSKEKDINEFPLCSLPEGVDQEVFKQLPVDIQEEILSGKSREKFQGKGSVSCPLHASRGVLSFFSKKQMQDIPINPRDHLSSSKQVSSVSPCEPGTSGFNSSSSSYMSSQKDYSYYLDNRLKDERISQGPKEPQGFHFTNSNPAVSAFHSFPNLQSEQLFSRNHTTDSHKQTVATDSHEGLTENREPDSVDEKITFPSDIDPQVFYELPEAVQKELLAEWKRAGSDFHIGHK
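Fluorescent replication assay read twice, at 0 min and 10 min after adding 50 nM (final) substrate. Enzyme (10 nM) and compounds were first incubated 15 min at room temperature; enzyme-free buffer wells were negative controls.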
POLB inh – inhibitors of human DNA polymerase beta; P06746; Pol beta primer extension/strand displacement, fluorescence kinetic; Potency, µM (highest dose often 114 µM), most hits filed as inhibitors; 340,000 compounds, 1.3% hits
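Kinetic readout of DNA synthesis with strand displacement by Pol beta. Compound and 10 nM enzyme sit 15 min at room temperature; 50 nM substrate starts the reaction, read immediately and at 10 min.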
Hits are given with their value; - = inactive; ? = inconclusive; . = no result shown; [ ] = another dose, or the depositor's remark. Unless noted, the call rests on the fitted dose curve; in most records, active means well fitted curve in the direction sought with a large enough effect; inconclusive means small, poorly fitted or top-dose-only effect, or another doubt; inactive means no such curve, though single readings can be large; an effect the other way counts as inactive or inconclusive.

SMILES	WRN inhibitor	PI5P4K alpha inh	POLK inh	POLH inh	Pol iota inh	POLB inh
O=[N+]([O-])c1cc(Cc2ccccc2)cc(C=Nc2ccc(N3CCOCC3)cc2)c1O	?	-51	-	?	-	-
CCOc1ccc(NC(=O)CC2C(=O)N(c3ccccc3)C(=O)N2CCc2ccc(OC)cc2)cc1 (centres undefined)	.	.	-	-	-	-
Cc1cc(C(=O)Cn2c(CO)nc3ccccc32)c(C)n1C	-[11.6 µM]	-	-	-	79µM	-
Oc1c(Br)cc(/C=N/Nc2nncc3ccccc23)cc1Br	-	-62	-	?	-	-
COC(=O)/C=C/C(=O)Nc1ccc(O)c(Cl)c1	-	-59	-	?	-	-
O=c1c2ccccc2nc(SCc2cc(=O)n3ccsc3n2)n1CCCO	.	.	.	.	.	32µM
Cc1ccc(Oc2ccc3c(c2)C(=O)N(c2ccc(S(=O)(=O)Nc4nccs4)cc2)C3=O)cc1	?	.	-	89µM	?	-
N#Cc1cc2c([nH]c1=O)CCCC2	-	-	-	-	-	-
O=C(/C=C/c1ccc(Br)o1)Nc1nnc(C2CC2)s1	.	.	.	.	.	25.1µM
O=C(Nc1ccc([N+](=O)[O-])cc1)C(=O)Nc1cccc(C(=O)O)c1	-	-60	-	-	-	-
CCOc1ccccc1C(=O)NCc1ccc2c(c1)CCN2C(C)=O	.	.	-	-	-	-
N#CC1=C(N)SC(N)=C(C#N)C1Cc1ccccc1	-	-52	-	-	-	-
CC(=O)Oc1ccc2occ(-c3ccccc3)c2c1	-	-	-	-	-	56µM
Cc1ccc(C(=O)NCC(=O)OCc2nnc(-c3ccc([N+](=O)[O-])cc3)o2)s1	-	-62	-	?	?	.
COc1ccc(Cc2c(O)nc(SC)n(C(C)=O)c2=O)cc1	-	-74.6	-	-	-	-
Cc1cc(/C=C/c2ccc3cc(N(C)C)ccc3[n+]2C)c(C)n1-c1ccccc1	.	.	28µM	.	.	.
CC1=C(C(=O)OCC(Cl)(Cl)Cl)N2C(=O)C(NC(=O)Cc3ccccc3)C2SC1 (centres undefined)	-	-	-	-	-	-
O=C(CSc1ccccc1)N1CCN(S(=O)(=O)c2ccccc2F)CC1	-[11.6 µM]	?	-	?	50.1µM	44.7µM
Cc1ccc(S(=O)(=O)c2nc(-c3cccc(C)c3)oc2N2CCCCC2)cc1	.	.	-	-	-	-
CC1CCc2sc(C(=O)NC3CCCCC3)cc2C1 (centres undefined)	-	-	-	-	-	.
Cc1ccc(NC(=O)C2CCCN(c3cnccn3)C2)cc1Cl (centres undefined)	.	.	-	-	-	-
Nc1nc2[nH]c(=S)[nH]c2c(=O)[nH]1	.	.	-	.	-	.
CCOC(=O)CCCC(=O)N1CCN(/[N+]([O-])=N/Oc2ccc([N+](=O)[O-])cc2[N+](=O)[O-])CC1	.	.	-	.	?	.
O=C(C[N+]1(CCc2ccccc2)CCOCC1)c1cccc([N+](=O)[O-])c1	.	.	-	.	-	.
O=c1oc2ccccc2cc1-c1cn2cccnc2n1	-	-	-	-	-	-
SMILES	WRN inhibitor	PI5P4K alpha inh	POLK inh	POLH inh	Pol iota inh	POLB inh
COc1ccc(S(=O)(=O)NNC(=O)Cc2csc(C)n2)cc1[N+](=O)[O-]	-[11.6 µM]	?	?	?	50µM	.
COc1ccc(S(=O)(=O)NCCc2sc(-c3cccc(F)c3)nc2C)cc1	.	.	-	-	-	-
COc1ccccc1N1CCN(C(=O)c2nn(-c3ccc(C)cc3)c(=O)n(C)c2=O)CC1	.	.	-	-	-	-
O=C(Oc1coc(CSc2nnc(NC(=O)c3cccs3)s2)cc1=O)c1ccccc1	-	-	?	?	?	12.6µM
COc1ccc(CNC(=O)C(CC(C)C)NS(=O)(=O)c2ccc3c(c2)oc(=O)n3C)cc1 (centres undefined)	.	.	-	-	-	-
CC(=O)OCCCNc1cc(SCc2ccco2)c2nonc2c1[N+](=O)[O-]	22.4µM	-50.7	12.6µM	22.4µM	3.16µM	14.1µM
CN1CCN(C(c2ccc(Cl)cc2Cl)c2sc3nc(-c4ccco4)nn3c2O)CC1 (centres undefined)	.	.	-	-	-	-
C=C1C=C(C(F)F)n2ncc(C(=O)NCc3ccc(F)cc3)c2N1	.	.	-	.	-	.
Cc1ccc(NC(=O)c2ccccc2)cc1	-	-	-	-	-	-
CN(CC(=O)O)S(=O)(=O)c1cccs1	-	-	-	-	89µM	-
CC(C)(C)C1CCc2c(sc3nnn(CCOc4ccccc4)c(=O)c23)C1 (centres undefined)	.	.	-	.	-	25µM
COC(=O)c1cc2sc(C)cc2n1Cc1ccccc1	.	.	-	-	-	-
O=C(c1ccc(Br)cc1)N1CCC(c2nc3ccccc3s2)CC1	.	.	-	-	-	-
COc1ccc(CCNC(=O)C(=O)NCC(c2cccs2)S(=O)(=O)c2ccccc2)cc1 (centres undefined)	.	.	-	-	89.1µM	?
O=C1NC(=O)/C(=C/c2ccc3c(c2)OC(F)(F)O3)S1	.	.	-	.	.	.
CCOCCCNC(=O)Cn1nc(CC)n2c(cc3c(OC)cccc32)c1=O	.	.	-	-	-	-
COc1ccc([N+](=O)[O-])cc1C(=O)Nc1ccc(Cc2ccncc2)cc1	-	-	-	-	-	11.2µM
O=C(O)COc1ccccc1C(Nc1cccnc1)c1cc(Cl)c2cccnc2c1O (centres undefined)	?	-64.5	?	79.4µM	?	-
C=CCn1c(SCC(=O)c2ccc(O)c(O)c2)nnc1-c1cccc(OC)c1	?	-	32µM	11µM	?	.
Cc1ccc(C)n1Cc1ccc(C(=O)O)cc1	2.8µM	.	1.3µM	-	0.71µM	2.8µM
O=C(Nc1ccc(S(=O)(=O)Nc2nccs2)cc1)c1cccc(N2C(=O)c3ccccc3C2=O)c1	-	-	?	50µM	71µM	-
CCC(CO)Nc1ncnc2c1cnn2-c1ccc(C)cc1 (centres undefined)	.	.	-	-	-	-
O=C(CN1CCOCC1)N/N=C/c1ccc(-c2ccc(C(=O)O)cc2)o1	-	-	-	40µM	-	?
COc1ccc(CCNC(=O)c2cc(=O)[nH]c3ccc(S(=O)(=O)N4CCCCC4C)cc23)cc1OC (centres undefined)	.	.	-	-	-	-
O=[N+]([O-])c1ccc(-c2csc(Nc3ccccc3)n2)cc1	.	.	-	.	-	.
CCOC(=O)C(=Cc1ccccc1)C(=O)OCC	.	.	-	.	.	.
Cc1c(C(=O)NCc2ccccc2)sc2nc3n(c(=O)c12)CCC3	.	.	-	-	-	-
CCOc1ccccc1C(=O)N/N=C/c1ccoc1	-[11.6 µM]	?	-	-	79.4µM	20µM
Cc1ccc2c(=O)cc(C(=O)NCCc3ccc(S(N)(=O)=O)cc3)oc2c1	?	-78	-	22µM	45µM	?
